Normalized growth data for five molecules are collected here from PubChem BioAssay AID1159580 (chemical genetic matrix, 2015).

The assay can be described thus: chemical genetic growth profiling, strain panel (AID 1159580).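 Note: tested at 20 µM; growth read once vehicle control cultures reached saturation at 30 °C; 1 = growth at the plate median or of vehicle wells; lower values mean less growth of the strain.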 Conditions: growth OD.
Setting [1] is: S. cerevisiae deletion strains, locus YAL040C, strain CLN3, stronger effect = lower value.
Where [2] appears, read: S. cerevisiae deletion strains, locus YDR363W, strain ESC2, stronger effect = lower value.
[3] abbreviates: S. cerevisiae deletion strains, locus YER002W, strain NOP16, stronger effect = lower value.
Setting [4] is: S. cerevisiae deletion strains, locus YMR307W, strain GAS1, stronger effect = lower value.
Setting [5] is: S. cerevisiae deletion strains, locus YNL153C, strain GIM3, stronger effect = lower value.
The mark [6] stands for this setting: S. cerevisiae deletion strains, locus YNL175C, strain NOP13, stronger effect = lower value.
The mark [7] stands for this setting: S. cerevisiae deletion strains, locus YNL197C, strain WHI3, stronger effect = lower value.
The mark [8] stands for this setting: S. cerevisiae deletion strains, locus YNL224C, strain SQS1, stronger effect = lower value.
Where [9] appears, read: S. cerevisiae deletion strains, locus YOR083W, strain WHI5 (second series), stronger effect = lower value.
Setting [10] is: S. cerevisiae deletion strains, locus YPL055C, strain LGE1, stronger effect = lower value.
The mark [11] stands for this setting: S. cerevisiae deletion strains, locus YPL241C, strain CIN2, stronger effect = lower value.
The mark [12] stands for this setting: S. cerevisiae deletion strains, locus YAL013W, strain DEP1, stronger effect = lower value.
The mark [13] stands for this setting: S. cerevisiae deletion strains, locus YBR229C, strain ROT2, stronger effect = lower value.
Where [14] appears, read: S. cerevisiae deletion strains, locus YDL101C, strain DUN1, stronger effect = lower value.
[15] abbreviates: S. cerevisiae deletion strains, locus YDL134C, strain PPH21, stronger effect = lower value.
Setting [16] is: S. cerevisiae deletion strains, locus YDR150W, strain NUM1, stronger effect = lower value.
Where [17] appears, read: S. cerevisiae deletion strains, locus YEL061C, strain CIN8, stronger effect = lower value.
[18] abbreviates: S. cerevisiae deletion strains, locus YGR078C, strain PAC10, stronger effect = lower value.
The mark [19] stands for this setting: S. cerevisiae deletion strains, locus YGR229C, strain SMI1, stronger effect = lower value.
Setting [20] is: S. cerevisiae deletion strains, locus YHR030C, strain SLT2, stronger effect = lower value.
[21] abbreviates: S. cerevisiae deletion strains, locus YHR087W, strain rtc3, stronger effect = lower value.
The mark [22] stands for this setting: S. cerevisiae deletion strains, locus YJR043C, strain POL32, stronger effect = lower value.
The mark [23] stands for this setting: S. cerevisiae deletion strains, locus YJR075W, strain HOC1, stronger effect = lower value.
Setting [24] is: S. cerevisiae deletion strains, locus YKL190W, strain CNB1, stronger effect = lower value.
The mark [25] stands for this setting: S. cerevisiae deletion strains, locus YLR039C, strain RIC1, stronger effect = lower value.
Setting [26] is: S. cerevisiae deletion strains, locus YLR058C, strain SHM2 (second series), stronger effect = lower value.
[27] abbreviates: S. cerevisiae deletion strains, locus YLR085C, strain ARP6, stronger effect = lower value.
[28] abbreviates: S. cerevisiae deletion strains, locus YLR262C, strain YPT6, stronger effect = lower value.
Setting [29] is: S. cerevisiae deletion strains, locus YML094W, strain GIM5, stronger effect = lower value.
[30] abbreviates: S. cerevisiae deletion strains, locus YMR219W, strain ESC1, stronger effect = lower value.
The mark [31] stands for this setting: S. cerevisiae deletion strains, locus YMR263W, strain SAP30, stronger effect = lower value.
[32] abbreviates: S. cerevisiae deletion strains, locus YNL298W, strain CLA4 (second series), stronger effect = lower value.
[33] abbreviates: S. cerevisiae deletion strains, locus YNL322C, strain KRE1, stronger effect = lower value.
[34] abbreviates: S. cerevisiae deletion strains, locus YNR030W, strain Alg12, stronger effect = lower value.
Where [35] appears, read: S. cerevisiae deletion strains, locus YOL006C, strain TOP1, stronger effect = lower value.
Where [36] appears, read: S. cerevisiae deletion strains, locus YPR135W, strain CTF4, stronger effect = lower value.
Setting [37] is: S. cerevisiae deletion strains, locus YJL187C, strain SWE1, stronger effect = lower value.
[38] abbreviates: S. cerevisiae deletion strains, locus YNL128W, strain TEP1, stronger effect = lower value.

Molecules are shown by their SMILES. About 2,000 (36%) of roughly 5,500 compounds were called active. Roughly 18% stayed inconclusive and do not appear here. Some of the results follow. Unmarked numbers belong to inactive results. Cut-off read from the data, not from the text of the source: active = normalized growth mostly below about 0.91 (no sharp cut-off); inconclusive = no clear call, values can overlap the other calls; inactive = mostly above about 0.92.

As to `N[C@@H](CCl)C(=O)O`, the normalized growth by setting is: under setting [1], 0.98; under setting [2], 1.03; under setting [3], 0.99; under setting [4], 0.993; under setting [5], 1.05; under setting [6], 1.01. The normalized growth is 1.03 under setting [7]; 0.996 under setting [8]; 1.01 under setting [9]; 1.02 under setting [10]; 1 under setting [11].
Turning to `CC(=O)Nc1cc2ccccc2oc1=O`, the normalized growth reads like this: under setting [12], 1; under setting [13], 1; under setting [14], 0.975; under setting [15], 1; under setting [16], 0.986; under setting [17], 1.02. Further, the normalized growth was 1.01 under setting [18]; 0.997 under setting [19]; 0.942 under setting [20]; 0.988 under setting [21]; 1.01 under setting [22]; 0.997 under setting [23]. The normalized growth is, setting by setting: under setting [24], 1; under setting [25], 1.06; under setting [26], 1.01; under setting [27], 1.01; under setting [28], 1.04; under setting [29], 0.997. The normalized growth reads like this: under setting [30], 1; under setting [31], 0.996; under setting [4], 1.09; under setting [5], 0.984; under setting [32], 0.998; under setting [33], 1.01. The normalized growth was 1 under setting [34]; 0.958 under setting [35]; 0.969 under setting [10]; 0.985 under setting [11]; 0.946 under setting [36].
With `CC(=O)c1cc2ccccc2oc1=O`, the normalized growth was 1.02 under setting [12]; 1.01 under setting [13]; 0.961 under setting [14]; 1.02 under setting [15]; 0.94 under setting [16]; 1.01 under setting [17]. The normalized growth runs as follows: under setting [18], 0.986; under setting [20], 1; under setting [21], 1.03; under setting [37], 0.999; under setting [22], 0.999; under setting [23], 0.988. Moreover, the normalized growth runs as follows: under setting [25], 1.05; under setting [26], 1.01; under setting [27], 1.08; under setting [28], 1; under setting [29], 1.02; under setting [30], 0.993. Further, the normalized growth under setting [31] was 1.02; the normalized growth under setting [38] was 1.01; the normalized growth under setting [5] was 1.01; the normalized growth under setting [32] was 1.07; the normalized growth under setting [33] is 0.99; the normalized growth under setting [34] is 1.05. The normalized growth under setting [35] was 1.02; the normalized growth under setting [10] was 1.13; the normalized growth under setting [11] is 1.03; the normalized growth under setting [36] was 0.984; the normalized growth (S. cerevisiae strains, strain wild type, stronger effect = lower value) was 1.03.
Take `CC(=O)c1cc2cc(Br)ccc2oc1=O`: the normalized growth reads like this: under setting [12], 0.987; under setting [13], 0.967; under setting [14], 0.998; under setting [16], 0.994; under setting [17], 0.975; under setting [18], 0.976. Besides, the normalized growth by setting is: under setting [19], 0.994; under setting [20], 0.818; under setting [21], 0.96; under setting [37], 0.97; under setting [22], 0.984; under setting [23], 0.948. For the same molecule, the normalized growth is 0.992 under setting [24]; 0.618 (active) under setting [25]; 0.964 under setting [26]; 0.936 under setting [27]; 0.628 (active) under setting [28]; 0.999 under setting [29]. In addition, the normalized growth reads like this: under setting [30], 0.96; under setting [31], 1; under setting [38], 1.01; under setting [5], 0.994; under setting [32], 0.983; under setting [33], 0.964. In addition, the normalized growth by setting is: under setting [34], 0.97; under setting [10], 1.02; under setting [11], 0.964; under setting [36], 0.717.
Consider `CCCCCCCCCCCCCCCCOCC(COCC(F)(F)F)OP(=O)(O)OCO` (stereo unspecified), for which the normalized growth reads like this: under setting [12], 0.947; under setting [1], 1; (S. cerevisiae deletion strains, locus YCL061C, strain MRC1 (second series), stronger effect = lower value) 0.987; under setting [2], 0.968; under setting [3], 0.995; under setting [19], 0.767 (active). The normalized growth was 1.03 under setting [23]; 1.02 under setting [31]; 0.995 under setting [6]; 1 under setting [7]; 0.964 under setting [8]; 0.988 under setting [9]. Moreover, the normalized growth was 0.881 (active) under setting [10] and 0.988 under setting [11].
